High-throughput results (PubChem BioAssay)
Compounds with a hit are over-represented: about 18% of the library has one in this group of screens.
IL1B secr inh: inhibitors of inflammasome signaling (IL-1 beta secretion); 360,000 tested, 4.7% active; AID 743279; THP-1 LPS/ATP IL-1B secretion, AlphaLISA, 16 h; active compounds read low; activity change, % at 57.5 µM; in the data active means activity change below about -50%; inconclusive means mostly about -30% to -49%; further: on the % scale 0 is the no-effect control and ±100 the full control effect
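THP-1 cells pretreated 1 hr with compounds (up to 57.5 uM final), then stimulated with LPS (250 ng/mL final) plus ATP (1.25 mM final); secreted IL-1B measured by AlphaLISA after 16 hr, decreased signal indicating inhibition.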
TDP1 inh: blocks human tyrosyl-DNA phosphodiesterase 1. Potency, µM (series often up to 130 µM), for the others: at the top dose activity change, negative = inhibition, hits mostly inhibitors. Q9NUW8. recombinant TDP1, AlphaScreen DNA substrate cleavage. 350,000 tested, 0.28% active. AID 485290; further: potency means the concentration at half of the fitted maximal effect; on the % scale 0 is the no-effect control and ±100 the full control effect; nearly all actives have a fitted effect of over 40% in size
Target sequence (Q9NUW8 whole entry, looked up): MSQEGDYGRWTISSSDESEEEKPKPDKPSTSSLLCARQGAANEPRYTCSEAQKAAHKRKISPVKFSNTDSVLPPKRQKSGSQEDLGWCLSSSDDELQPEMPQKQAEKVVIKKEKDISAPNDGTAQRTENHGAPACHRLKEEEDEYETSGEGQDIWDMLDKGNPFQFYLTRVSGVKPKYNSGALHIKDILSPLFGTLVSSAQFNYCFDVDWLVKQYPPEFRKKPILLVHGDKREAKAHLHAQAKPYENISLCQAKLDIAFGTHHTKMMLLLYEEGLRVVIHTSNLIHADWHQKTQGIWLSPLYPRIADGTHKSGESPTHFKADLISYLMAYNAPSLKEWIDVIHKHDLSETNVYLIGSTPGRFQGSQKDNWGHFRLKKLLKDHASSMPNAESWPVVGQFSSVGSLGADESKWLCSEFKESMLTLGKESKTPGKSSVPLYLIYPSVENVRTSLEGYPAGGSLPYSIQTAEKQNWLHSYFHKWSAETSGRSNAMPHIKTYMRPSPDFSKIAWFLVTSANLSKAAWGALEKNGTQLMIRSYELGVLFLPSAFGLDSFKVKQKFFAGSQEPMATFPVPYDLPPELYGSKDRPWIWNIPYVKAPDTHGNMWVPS
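Signal: AlphaScreen proximity between streptavidin donor and anti-FITC acceptor beads on intact substrate. Reaction: Tdp1 1 nM, substrate 15 nM final, 5 min RT after 15 min compound preincubation.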
HepG2 viability: kills HepG2 cells in TGF-b inhibitor counter-screen. Potency, µM (highest dose often 46.1 µM), for inactives: top-dose activity change, negative = cytotoxicity, most hits filed as cytotoxic. HepG2 CAGA-GFP viability, ATP luminescence, 18 h. AID 588856. 410,000 tested, 0.76% active; further: potency means the concentration at half of the fitted maximal effect
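CellTiter-Glo luminescence gave cytotoxicity after 18 hours at 37 degrees C. The cells were HepG2 CAGA-GFP in 1% FBS DMEM, stimulated with 500 pg/mL TGF-beta after compound addition. %Activity was normalised to no-cell wells (complete cell-killing) and DMSO (no toxicity), and curves were fitted and classified.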
TDP1 cell noCPT: qHTS for Inhibitors of human tyrosyl-DNA phosphodiesterase 1 (TDP1): qHTS in cells in absence of CPT; DT40 Tdp1-/- hTDP1 cells, no CPT, ATP luminescence, 48 h; Potency, µM (titrated, usually from 46.2 µM), for inactives: top-dose activity change, negative = growth inhibition, hits mostly inhibitors; 420,000 tested, 15% active; further: potency means the concentration at half of the fitted maximal effect; on the % scale 0 is the no-effect control and ±100 the full control effect; nearly all actives have a fitted effect of over 55% in size
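DT40 Tdp1-/-;hTDP1 cells, no CPT (DMSO vehicle only), 400 cells/well; compounds pin-transferred; ≥48 hr, 37 °C; CellTiter-Glo 30 min RT dark, luminescence read.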
TDP1 cell CPT: DT40-hTDP1 cell growth loss with CPT; chicken DT40 Tdp1-/-;hTDP1 cells + 20 nM CPT, ATP luminescence, 48 h; 420,000 tested, 12% active; Potency, µM (series often up to 46.2 µM), for inactives: at the top dose activity change, negative = growth inhibition, hits mostly inhibitors; AID 686979; further: potency means the concentration at half of the fitted maximal effect; on the % scale 0 is the no-effect control and ±100 the full control effect; nearly all actives have a fitted effect of over 55% in size
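Chicken DT40 Tdp1-/- cells stably complemented with human TDP1 were seeded at 400 cells/well in medium containing 20 nM camptothecin, exposed to pin-transferred compounds, and grown at 37 °C for at least 48 hr. Viability was read as ATP luminescence.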
TGFb SMAD3 inh: inhibitors of TGF-b signaling | HepG2 CAGA-GFP TGF-b/SMAD3 reporter, GFP fluorescence, 18 h; TGF-beta stimulated, 500 pg/mL final | Potency, µM (titrated, usually from 46.1 µM), without a hit: at the highest dose activity, negative = inhibition, actives largely listed as inhibitors | 410,000 tested, 1.2% active | AID 588855; further: potency means the concentration at half of the fitted maximal effect; on the % scale 0 is the no-effect control and ±100 the full control effect; nearly all actives have a fitted effect of over 65% in size
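Per well, imaged GFP fluorescence of HEPG2 CAGA-GFP cells gives the signal; cells get compound, then TGF-beta (500 pg/mL final), 18 h at 37 degrees C; %Activity versus -TGF-beta and +DMSO controls.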
The depositor's hits bear a star; [ ] = another dose, or the depositor's remark. Unless noted, the call rests on the fitted dose curve; in most records, active means well fitted curve in the direction sought with a large enough effect; inconclusive means small, poorly fitted or top-dose-only effect, or another doubt; inactive means no such curve, though single readings can be large; an effect the other way counts as inactive or inconclusive.

What do the screens show for `Cc1cccc(C)c1OCc1cc(C(=O)N2CCC(c3ccccc3)CC2)no1`?
IL1B secr inh: inconclusive; TDP1 inh: -5%; HepG2 viability: -20%; TDP1 cell noCPT: inconclusive; TDP1 cell CPT: inconclusive; TGFb SMAD3 inh: -12%

Results for COC(=O)c1ccc(N2CCS(=O)(=O)CC2)cc1 ?
IL1B secr inh: -4; TDP1 inh: -3%; HepG2 viability: 4%; TDP1 cell noCPT: -9%; TDP1 cell CPT: -17%; TGFb SMAD3 inh: -1%

What do the screens show for `CCN1CCN(C(=O)CN(c2ccc(F)c(Cl)c2)S(C)(=O)=O)CC1`?
IL1B secr inh: -12; TDP1 inh: 0%; HepG2 viability: 5%; TDP1 cell noCPT: -29%; TDP1 cell CPT: -9%; TGFb SMAD3 inh: 14%

Results for CSc1ccc(/C=N\Nc2nncn2N)cc1 ?
IL1B secr inh: -2; HepG2 viability: -144%; TDP1 cell noCPT: -25%; TDP1 cell CPT: inconclusive; TGFb SMAD3 inh: inconclusive

How did Cc1cc(C(=O)CSc2nnc(-c3ccco3)o2)c(C)n1Cc1ccco1 do in these assays?
IL1B secr inh: -4; TDP1 inh: 5%; HepG2 viability: -26%; TDP1 cell noCPT: 23µM*; TDP1 cell CPT: 21µM*; TGFb SMAD3 inh: -8%

Results for COc1ccc(OC2C=CC(C#Cc3ccccc3)OC2CO)cc1 (stereo not given) ?
TDP1 inh: 4%[21 µM]

What do the screens show for `COc1ccc(C(=O)c2[nH]c(N)c(C(=O)NCCc3c[nH]c4ccccc34)c2-c2ccc(Cl)cc2)cc1`?
IL1B secr inh: inconclusive; TDP1 cell noCPT: inconclusive; TDP1 cell CPT: 18µM*

Results for COc1cccc(-c2nn(C)c3sc(C(=O)NCc4ccco4)cc23)c1 ?
IL1B secr inh: -56*; TDP1 inh: 9%; HepG2 viability: -5%; TDP1 cell noCPT: -27%; TDP1 cell CPT: 21µM*; TGFb SMAD3 inh: inconclusive

Results for CCOC(=O)c1ccc(NC(=O)NCc2cccnc2)cc1 ?
IL1B secr inh: -14; TDP1 inh: 0%; HepG2 viability: 5%; TDP1 cell noCPT: inconclusive; TDP1 cell CPT: -17%; TGFb SMAD3 inh: -13%

What do the screens show for `O=C(Nc1cc(Cl)cc(Cl)c1)c1cc(S(=O)(=O)N2CCC3(CC2)OCCO3)ccc1F`?
TDP1 inh: 3%; HepG2 viability: -18%; TDP1 cell noCPT: inconclusive; TDP1 cell CPT: 21µM*; TGFb SMAD3 inh: -15%

What do the screens show for `CN(Cc1ccc(F)cc1)C(=O)c1cccc(S(=O)(=O)N2CCN(c3ccccc3)CC2)c1`?
IL1B secr inh: -27; TDP1 inh: 5%; HepG2 viability: -9%; TDP1 cell noCPT: 23µM*; TDP1 cell CPT: inconclusive; TGFb SMAD3 inh: -13%

How did Cc1ccccc1OCCCCn1cnc2ccccc21 do in these assays?
IL1B secr inh: -19; TDP1 inh: -1%; HepG2 viability: -18%; TDP1 cell noCPT: 13µM*; TDP1 cell CPT: 12µM*; TGFb SMAD3 inh: 0%

Results for CCc1nnc(NC(=O)c2nc(SCc3ccccc3F)ncc2Cl)s1 ?
TDP1 inh: 2%; HepG2 viability: -15%; TDP1 cell noCPT: 8%; TDP1 cell CPT: -16%; TGFb SMAD3 inh: 7%

What do the screens show for `Cc1ccc(-n2ncc(C(=O)NCc3ccccc3C)c2-n2cccc2)cc1`?
TDP1 inh: 0%; HepG2 viability: -19%; TDP1 cell noCPT: 23µM*; TDP1 cell CPT: inconclusive; TGFb SMAD3 inh: -5%

How did CC(=O)c1sc2nc(C)cc(C)c2c1N do in these assays?
IL1B secr inh: -8; TDP1 inh: -3%; HepG2 viability: 0%; TDP1 cell noCPT: inconclusive; TDP1 cell CPT: -23%; TGFb SMAD3 inh: -22%

Results for CCn1cc(Cl)c(C(=O)Nc2cccc(C(F)(F)F)c2)n1 ?
IL1B secr inh: -64*; TDP1 inh: 1%; HepG2 viability: -30%; TDP1 cell noCPT: -2%; TDP1 cell CPT: 31%; TGFb SMAD3 inh: -10%

What do the screens show for `Cc1oc2ncn(C)c(=O)c2c1C(=O)N(C)c1ccccc1F`?
TDP1 inh: 3%; HepG2 viability: 1%; TDP1 cell noCPT: 12%; TDP1 cell CPT: -7%; TGFb SMAD3 inh: 2%

What do the screens show for `CCOC(=O)Nc1cc(NC(=O)OCC)c(C)nc1C`?
IL1B secr inh: 0; TDP1 inh: 2%; HepG2 viability: -15%; TDP1 cell noCPT: 10%; TDP1 cell CPT: -4%; TGFb SMAD3 inh: -7%

What do the screens show for `CC1(C(=O)NS(=O)(=O)C2CC2)CCN(C(=O)c2cc(F)cc(F)c2)C1` (stereo not given)?
IL1B secr inh: 12; HepG2 viability: 25%; TDP1 cell noCPT: 8%; TDP1 cell CPT: 6%; TGFb SMAD3 inh: 23%

How did CCn1cc(CNC(=O)c2cc(-c3ccccc3OC)nc3ccccc23)c(C)n1 do in these assays?
IL1B secr inh: -11; TDP1 inh: 3%; HepG2 viability: -10%; TDP1 cell noCPT: 15µM*; TDP1 cell CPT: inconclusive; TGFb SMAD3 inh: -6%

Results for COc1ccc(N2CCN(c3nc(-c4cccs4)nc4ccccc34)CC2)cc1 ?
IL1B secr inh: 9; TDP1 inh: 5%; HepG2 viability: -11%; TDP1 cell noCPT: 23µM*; TDP1 cell CPT: inconclusive; TGFb SMAD3 inh: 3%

Results for Cc1cccc(NC(=O)CN2c3ccccc3S(=O)(=O)c3ccccc32)c1C ?
TDP1 inh: 5%; HepG2 viability: 1%; TDP1 cell noCPT: inconclusive; TDP1 cell CPT: inconclusive; TGFb SMAD3 inh: 0%

How did O=C(C[n+]1cc(-c2ccc(Cl)cc2)n2c1CCCCC2)c1ccccc1 do in these assays?
IL1B secr inh: -62*; TDP1 inh: 1%; HepG2 viability: -18%; TDP1 cell noCPT: 6.5µM*; TDP1 cell CPT: 6.5µM*; TGFb SMAD3 inh: 7%

Results for COc1cc(Cl)c(C)cc1NC(=O)CSc1ccccc1 ?
IL1B secr inh: -2; TDP1 inh: -14%; HepG2 viability: -15%; TDP1 cell noCPT: 0%; TDP1 cell CPT: -2%; TGFb SMAD3 inh: 2%

What do the screens show for `COc1cccc(NC(=O)CSc2ccc(-c3ccco3)nn2)c1`?
IL1B secr inh: -2; TDP1 inh: 3%; HepG2 viability: -21%; TDP1 cell noCPT: inconclusive; TDP1 cell CPT: -13%; TGFb SMAD3 inh: 0%
